Measurements taken from PubChem BioAssay AID1159580 (chemical genetic matrix, 2015).
The whole screen tested about 5,500 compounds, of which about 2,000 (36%) were called active. Roughly 18% stayed inconclusive and do not appear here. No stated cut-off is given here; in the data, active means normalized growth mostly below about 0.91 (no sharp cut-off); inconclusive means no clear call, values can overlap the other calls; inactive means mostly above about 0.92. This is one part of the list.

Experiment: chemical genetic growth profiling, strain panel (AID 1159580);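 further: tested at 20 µM; growth read once vehicle control cultures reached saturation at 30 °C; 1 = growth at the plate median or of vehicle wells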
Details: growth OD

Measured: normalized growth

COC1C(O)C(O)C(O)[C@@H](O)C1O (some centres undefined)
inactive: S. cerevisiae deletion strains, locus YJR066W, strain TOR1, stronger effect = lower value 0.926 | S. cerevisiae deletion strains, locus YJR075W, strain HOC1, stronger effect = lower value 1.01 | S. cerevisiae deletion strains, locus YKL009W, strain mrt4, stronger effect = lower value 1.1 | S. cerevisiae deletion strains, locus YKL068W, stronger effect = lower value 1.01 | S. cerevisiae deletion strains, locus YKL085W, strain MDH1 (second series), stronger effect = lower value 1.02 | S. cerevisiae deletion strains, locus YKL085W, strain MDH1, stronger effect = lower value 1.02 | S. cerevisiae deletion strains, locus YKL160W, strain elf1, stronger effect = lower value 0.968 | S. cerevisiae deletion strains, locus YKL190W, strain CNB1, stronger effect = lower value 1.01 | S. cerevisiae deletion strains, locus YKR001C, strain vps1, stronger effect = lower value 1.05 | S. cerevisiae deletion strains, locus YKR026C, strain gcn3, stronger effect = lower value 0.978 | S. cerevisiae deletion strains, locus YKR091W, strain srl3, stronger effect = lower value 0.972 | S. cerevisiae deletion strains, locus YLL001W, strain dnm1, stronger effect = lower value 0.944 | S. cerevisiae deletion strains, locus YLL026W, stronger effect = lower value 0.992 | S. cerevisiae deletion strains, locus YLL041C, strain sdh2, stronger effect = lower value 0.978 | S. cerevisiae deletion strains, locus YLR027C, strain aat2, stronger effect = lower value 0.969 | S. cerevisiae deletion strains, locus YLR039C, strain RIC1, stronger effect = lower value 1.07 | S. cerevisiae deletion strains, locus YLR058C, strain SHM2, stronger effect = lower value 1.01 | S. cerevisiae deletion strains, locus YLR102C, strain apc9, stronger effect = lower value 1.02 | S. cerevisiae deletion strains, locus YLR113W, strain HOG1, stronger effect = lower value 0.97 | S. cerevisiae deletion strains, locus YLR221C, strain rsa3, stronger effect = lower value 0.965 | S. cerevisiae deletion strains, locus YLR258W, strain gsy2, stronger effect = lower value 0.979 | S. cerevisiae deletion strains, locus YLR262C, strain YPT6 (second series), stronger effect = lower value 0.971 | S. cerevisiae deletion strains, locus YLR262C, strain YPT6, stronger effect = lower value 1.03 | S. cerevisiae deletion strains, locus YLR268W, strain sec22, stronger effect = lower value 1.05 | S. cerevisiae deletion strains, locus YLR320W, strain mms22, stronger effect = lower value 0.963 | S. cerevisiae deletion strains, locus YLR330W, strain CHS5, stronger effect = lower value 1.01 | S. cerevisiae deletion strains, locus YLR342W, strain FKS1 (second series), stronger effect = lower value 1.08 | S. cerevisiae deletion strains, locus YLR342W, strain FKS1, stronger effect = lower value 0.973 | S. cerevisiae deletion strains, locus YLR357W, strain rsc2, stronger effect = lower value 0.959 | S. cerevisiae deletion strains, locus YLR370C, strain arc18, stronger effect = lower value 0.971 | S. cerevisiae deletion strains, locus YLR371W, strain rom2, stronger effect = lower value 1.02 | S. cerevisiae deletion strains, locus YLR384C, strain iki3, stronger effect = lower value 0.96 | S. cerevisiae deletion strains, locus YLR418C, strain cdc73, stronger effect = lower value 1.06 | S. cerevisiae deletion strains, locus YML016C, strain PPZ1, stronger effect = lower value 1.01 | S. cerevisiae deletion strains, locus YML032C, strain rad52, stronger effect = lower value 1.04 | S. cerevisiae deletion strains, locus YML120C, strain ndi1, stronger effect = lower value 0.97 | S. cerevisiae deletion strains, locus YML124C, strain tub3, stronger effect = lower value 1.02 | S. cerevisiae deletion strains, locus YMR058W, strain fet3, stronger effect = lower value 0.973 | S. cerevisiae deletion strains, locus YMR078C, strain ctf18, stronger effect = lower value 1.01 | S. cerevisiae deletion strains, locus YMR125W, strain sto1, stronger effect = lower value 0.958 | S. cerevisiae deletion strains, locus YMR129W, stronger effect = lower value 0.976 | S. cerevisiae deletion strains, locus YMR205C, strain PFK2, stronger effect = lower value 0.966 | S. cerevisiae deletion strains, locus YMR223W, strain ubp8, stronger effect = lower value 1 | S. cerevisiae deletion strains, locus YMR231W, strain pep5, stronger effect = lower value 0.971 | S. cerevisiae deletion strains, locus YMR263W, strain SAP30, stronger effect = lower value 0.997 | S. cerevisiae deletion strains, locus YMR307W, strain GAS1, stronger effect = lower value 1.05 | S. cerevisiae deletion strains, locus YNL067W, strain RPL9B, stronger effect = lower value 0.998 | S. cerevisiae deletion strains, locus YNL071W, strain lat1, stronger effect = lower value 0.973 | S. cerevisiae deletion strains, locus YNL128W, strain TEP1, stronger effect = lower value 1.03 | S. cerevisiae deletion strains, locus YNL183C, strain NPR1, stronger effect = lower value 0.962 | S. cerevisiae deletion strains, locus YNL209W, strain ssb2, stronger effect = lower value 0.987 | S. cerevisiae deletion strains, locus YNL233W, strain BNI4, stronger effect = lower value 1.01 | S. cerevisiae deletion strains, locus YNL248C, strain rpa49, stronger effect = lower value 0.976 | S. cerevisiae deletion strains, locus YNL250W, strain rad50, stronger effect = lower value 1.02 | S. cerevisiae deletion strains, locus YNL271C, strain bni1, stronger effect = lower value 1.01 | S. cerevisiae deletion strains, locus YNL298W, strain CLA4, stronger effect = lower value 1.03 | S. cerevisiae deletion strains, locus YNL307C, strain MCK1, stronger effect = lower value 1.02 | S. cerevisiae deletion strains, locus YNL322C, strain KRE1 (second series), stronger effect = lower value 0.97 | S. cerevisiae deletion strains, locus YNR049C, strain mso1, stronger effect = lower value 0.979 | S. cerevisiae deletion strains, locus YNR052C, strain pop2, stronger effect = lower value 1.01 | S. cerevisiae deletion strains, locus YOL012C, strain htz1 1.17 | S. cerevisiae deletion strains, locus YOL147C, strain pex11, stronger effect = lower value 1.01 | S. cerevisiae deletion strains, locus YOR001W, strain rrp6, stronger effect = lower value 0.995 | S. cerevisiae deletion strains, locus YOR061W, strain CKA2, stronger effect = lower value 1.02 | S. cerevisiae deletion strains, locus YOR069W, strain VPS5, stronger effect = lower value 1.01 | S. cerevisiae deletion strains, locus YOR070C, strain gyp1, stronger effect = lower value 1 | S. cerevisiae deletion strains, locus YOR080W, strain dia2, stronger effect = lower value 0.979 | S. cerevisiae deletion strains, locus YOR083W, strain WHI5, stronger effect = lower value 0.964 | S. cerevisiae deletion strains, locus YOR106W, strain vam3, stronger effect = lower value 0.96 | S. cerevisiae deletion strains, locus YOR136W, strain idh2, stronger effect = lower value 1.03 | S. cerevisiae deletion strains, locus YOR144C, strain elg1, stronger effect = lower value 1.01 | S. cerevisiae deletion strains, locus YOR184W, strain ser1, stronger effect = lower value 1.03 | S. cerevisiae deletion strains, locus YOR231W, strain MKK1, stronger effect = lower value 0.977 | S. cerevisiae deletion strains, locus YOR265W, strain rbl2, stronger effect = lower value 0.989 | S. cerevisiae deletion strains, locus YOR270C, strain vph1, stronger effect = lower value 0.985 | S. cerevisiae deletion strains, locus YOR290C, strain snf2, stronger effect = lower value 0.913 | S. cerevisiae deletion strains, locus YOR316C, strain cot1, stronger effect = lower value 1.02 | S. cerevisiae deletion strains, locus YPL051W, strain arl3, stronger effect = lower value 0.97 | S. cerevisiae deletion strains, locus YPL055C, strain LGE1, stronger effect = lower value 1.02 | S. cerevisiae deletion strains, locus YPL078C, strain atp4, stronger effect = lower value 0.965 | S. cerevisiae deletion strains, locus YPL106C, strain sse1, stronger effect = lower value 0.949 | S. cerevisiae deletion strains, locus YPL240C, strain hsp82, stronger effect = lower value 0.986 | S. cerevisiae deletion strains, locus YPL256C, strain CLN2, stronger effect = lower value 0.93 | S. cerevisiae deletion strains, locus YPR119W, strain clb2, stronger effect = lower value 1.02 | S. cerevisiae deletion strains, locus YPR141C, strain kar3, stronger effect = lower value 1.03 | S. cerevisiae deletion strains, locus YPR163C, strain tif3, stronger effect = lower value 1.02 | S. cerevisiae deletion strains, locus YPR167C, strain met16, stronger effect = lower value 1.05 | S. cerevisiae deletion strains, strain wtn01, stronger effect = lower value 1.06 | S. cerevisiae strains, strain wild type, stronger effect = lower value 1.01
